For part of these data: Measured potencies and affinities stand elsewhere. Activity calls are given as the source filed them. Unless noted, no rule for the calls is given here.
Legend:
[1] = antimalarial activity against Dd2 strain (AID 2302;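 active = growth inhibition above 50% at the single 2 µM test dose, taken to imply half-maximal potency below 2 µM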;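 also: 0% = DMSO untreated growth and 100% = chloroquine plus artemisinin killed control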); settings: P. falciparum Dd2 in RBCs, LDH growth readout, 72 h; at 2 µM; hits give high values
[2] = human hepatoma cell viability loss – ATP luminescence, cytotoxicity control for P. falciparum antimalarial project, primary screen (AID 2303;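 active = inhibition above 50%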;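 also: 0% = DMSO wells and 100% = digitonin-killed cells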); settings: HepG2 viability, 24-48 h, at 10 µM, hits give high values
[3] = biological target: L-lactate dehydrogenase (Plasmodium falciparum (isolate CDC / Honduras)) (UniProt Q27743); experiment: PfLDH activity inhibition – cell lysate, 3D7 strain, counter-screen for P. falciparum growth inhibition project (AID 2304);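 also: 0% = vehicle and 100% = reference inhibitor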; settings: P. falciparum 3D7 crude extract, LDH APAD/NBT absorbance; at 2 µM; hits give high values
Chain of L-lactate dehydrogenase (Plasmodium falciparum (isolate CDC / Honduras)) (Q27743 whole entry, looked up): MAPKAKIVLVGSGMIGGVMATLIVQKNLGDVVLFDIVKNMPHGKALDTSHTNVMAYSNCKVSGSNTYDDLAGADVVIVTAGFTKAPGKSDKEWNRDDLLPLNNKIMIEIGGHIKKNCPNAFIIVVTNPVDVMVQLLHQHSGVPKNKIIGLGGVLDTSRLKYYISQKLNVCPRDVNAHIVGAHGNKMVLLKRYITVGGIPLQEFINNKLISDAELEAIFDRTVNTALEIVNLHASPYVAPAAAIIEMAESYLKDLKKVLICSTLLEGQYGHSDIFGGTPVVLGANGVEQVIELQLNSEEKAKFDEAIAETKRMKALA

[4] = inhibition of 3D7 malaria parasite growth – strain 3D7 (AID 2306);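 also: 0% = DMSO wells and 100% = chloroquine plus artemisinin control wells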; settings: P. falciparum 3D7 erythrocytic growth, LDH absorbance, 72 h; at 2 µM; hits give high values
[5] = biological target: Calcium-dependent protein kinase 1 (Plasmodium falciparum (isolate 3D7)) (UniProt P62344); experiment: PfCDPK1 kinase inhibitors, biochemical, TCAMS library (AID 1159585; cut-off not given, nearly all actives have IC50 up to about 0.98 µM;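 also: inhibitors leave more ATP so luminescence rises with inhibition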); settings: recombinant PfCDPK1, Kinase-Glo ATP depletion luminescence
Chain of Calcium-dependent protein kinase 1 (Plasmodium falciparum (isolate 3D7)) (P62344 whole entry, looked up): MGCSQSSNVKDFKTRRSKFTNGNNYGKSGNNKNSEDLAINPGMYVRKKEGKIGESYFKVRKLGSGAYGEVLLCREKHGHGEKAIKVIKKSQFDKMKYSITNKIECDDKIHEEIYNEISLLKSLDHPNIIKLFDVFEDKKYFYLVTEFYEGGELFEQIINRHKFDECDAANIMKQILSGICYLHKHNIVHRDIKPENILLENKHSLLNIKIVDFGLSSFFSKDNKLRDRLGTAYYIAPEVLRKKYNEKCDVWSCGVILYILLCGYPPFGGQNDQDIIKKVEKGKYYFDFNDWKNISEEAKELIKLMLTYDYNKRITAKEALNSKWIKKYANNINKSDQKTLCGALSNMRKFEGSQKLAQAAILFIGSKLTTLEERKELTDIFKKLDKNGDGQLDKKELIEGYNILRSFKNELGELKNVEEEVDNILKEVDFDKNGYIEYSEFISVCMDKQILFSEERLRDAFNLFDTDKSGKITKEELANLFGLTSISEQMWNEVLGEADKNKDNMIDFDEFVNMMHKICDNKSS

[6] = biological target: Plasmodium falciparum protein kinase 6 (PK6, PF3D7_1337100) (UniProt Q8IDW1); experiment: PfPK6 kinase inhibitors, biochemical, TCAMS library (AID 1159586); settings: recombinant PfPK6, Kinase-Glo ATP depletion luminescence
Chain of Plasmodium falciparum protein kinase 6 (PK6, PF3D7_1337100) (Q8IDW1 1-305): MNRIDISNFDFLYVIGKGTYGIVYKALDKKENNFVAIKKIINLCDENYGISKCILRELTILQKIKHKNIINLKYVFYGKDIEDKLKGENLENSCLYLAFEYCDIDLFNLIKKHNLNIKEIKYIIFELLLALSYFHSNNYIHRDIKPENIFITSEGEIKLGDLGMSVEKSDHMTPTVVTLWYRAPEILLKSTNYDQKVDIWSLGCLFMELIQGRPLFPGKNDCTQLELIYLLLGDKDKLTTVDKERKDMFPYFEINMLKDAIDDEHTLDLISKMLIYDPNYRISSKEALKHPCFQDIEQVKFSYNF

[7] = biological target: Protein kinase 7 (PK7), Plasmodium falciparum 3D7 (PF3D7_0213400) (UniProt Q7YTF7); experiment: inhibition of Plasmodium PK7 catalytic activity – biochemical, TCAMS antimalarial set, Kinase-Glo luminescence (AID 1159587); settings: recombinant PfPK7, Kinase-Glo ATP depletion luminescence
Chain of Protein kinase 7 (PK7), Plasmodium falciparum 3D7 (PF3D7_0213400) (Q7YTF7 1-343): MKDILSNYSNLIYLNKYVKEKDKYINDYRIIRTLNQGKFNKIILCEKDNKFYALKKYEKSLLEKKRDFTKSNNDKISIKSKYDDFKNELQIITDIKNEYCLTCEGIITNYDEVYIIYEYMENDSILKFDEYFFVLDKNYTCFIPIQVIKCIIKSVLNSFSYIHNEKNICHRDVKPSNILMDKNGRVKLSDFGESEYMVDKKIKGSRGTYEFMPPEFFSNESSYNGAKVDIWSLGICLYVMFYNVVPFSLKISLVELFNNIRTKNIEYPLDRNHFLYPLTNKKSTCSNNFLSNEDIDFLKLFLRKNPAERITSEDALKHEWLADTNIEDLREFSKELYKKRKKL

[8] = biological target: Calcium-dependent protein kinase 4 (Plasmodium falciparum (isolate 3D7)) (UniProt Q8IBS5); experiment: PfCDPK4 kinase inhibitors, biochemical, TCAMS library (AID 1159588; cut-off not given, nearly all actives have IC50 up to about 0.91 µM); settings: recombinant PfCDPK4, Kinase-Glo ATP depletion luminescence
Chain of Calcium-dependent protein kinase 4 (Plasmodium falciparum (isolate 3D7)) (Q8IBS5 whole entry, looked up): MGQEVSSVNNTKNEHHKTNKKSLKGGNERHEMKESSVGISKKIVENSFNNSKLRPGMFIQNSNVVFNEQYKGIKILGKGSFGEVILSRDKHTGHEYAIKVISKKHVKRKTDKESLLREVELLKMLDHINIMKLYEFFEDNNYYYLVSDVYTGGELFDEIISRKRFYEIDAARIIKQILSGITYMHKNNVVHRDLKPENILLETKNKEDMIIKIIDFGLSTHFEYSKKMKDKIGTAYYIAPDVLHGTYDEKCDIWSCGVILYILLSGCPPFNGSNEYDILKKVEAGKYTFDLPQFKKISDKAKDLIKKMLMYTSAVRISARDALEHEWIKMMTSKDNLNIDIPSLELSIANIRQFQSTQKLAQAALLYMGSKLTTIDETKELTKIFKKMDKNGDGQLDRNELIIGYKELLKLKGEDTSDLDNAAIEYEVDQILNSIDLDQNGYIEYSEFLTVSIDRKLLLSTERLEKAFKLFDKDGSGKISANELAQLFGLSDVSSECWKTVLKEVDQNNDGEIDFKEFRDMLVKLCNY

CCCCCCCC1CC(CC(=O)Nc2ccnc3ccc(OC)cc23)CN1C(=O)OC(C)(C)C (configuration not stated)
inactive: growth inhibition [1] 34% | inhibition [2] 1% | inhibition [3] 3% | outcome [5] | outcome [6] | outcome [7] | outcome [8]
active: growth inhibition [4] 100%

CN(C)CCN(C)Cc1cccc(-c2ccc3c(Nc4ccc(F)cc4Cl)ccnc3c2)c1
active: growth inhibition [1] 100% | inhibition [2] 53% | growth inhibition [4] 101%
inactive: inhibition [3] 0% | outcome [5] | outcome [6] | outcome [7] | outcome [8]

Cc1ccc(NC(=O)c2cccc(CN3CCCN(Cc4cccc(O)c4)CC3)c2)cc1
inactive: growth inhibition [1] 3% | inhibition [2] 22% | inhibition [3] 1% | outcome [5] | outcome [6] | outcome [7] | outcome [8]
active: growth inhibition [4] 82%

CN(C)CC1CCCN1Cc1ccccc1-c1cnn(C)c(=O)c1Oc1cccc(C#N)c1 (configuration not stated)
active: growth inhibition [4] 92%
inactive: growth inhibition [1] 15% | inhibition [2] 26% | inhibition [3] 4% | outcome [5] | outcome [6] | outcome [7] | outcome [8]

c1ccc2[nH]c(-c3ccc(-c4ccc(CNCC5CCCO5)cc4)s3)nc2c1 (configuration not stated)
inactive: inhibition [2] 27% | inhibition [3] 4% | outcome [5] | outcome [6] | outcome [7] | outcome [8]
active: growth inhibition [1] 87% | growth inhibition [4] 101%

O=C(Nc1ccc2c(c1)OCO2)NC1CCN(c2ccnc(NCc3ccc(F)cc3)n2)CC1
inactive: growth inhibition [1] 15% | inhibition [2] 33% | inhibition [3] 3% | outcome [5] | outcome [6] | outcome [7] | outcome [8]
active: growth inhibition [4] 88%

COc1cc2nc(-c3ccc(Br)cc3)cc(N)c2cc1OC
active: growth inhibition [1] 69% | inhibition [2] 90% | growth inhibition [4] 98%
inactive: inhibition [3] -3% | outcome [5] | outcome [6] | outcome [7] | outcome [8]

Cc1noc(C)c1-c1cccc(CNCc2cccc(-c3ccc(-c4nc5c(C)cccc5[nH]4)s3)c2)c1
active: growth inhibition [1] 75% | growth inhibition [4] 102%
inactive: inhibition [2] 22% | inhibition [3] 1% | outcome [5] | outcome [6] | outcome [7] | outcome [8]

N#Cc1ccc(C(=O)Nc2ccc(Cl)c(N3CCN(CCc4ccccc4)CC3)c2)cc1
active: growth inhibition [4] 90%
inactive: growth inhibition [1] 35% | inhibition [2] 5% | inhibition [3] 5% | outcome [5] | outcome [6] | outcome [7] | outcome [8]

Cc1nc(N)nc(N)c1C#CC1CCCC1
active: inhibition [2] 68% | growth inhibition [4] 96%
inactive: growth inhibition [1] 2% | inhibition [3] 4% | outcome [5] | outcome [6] | outcome [7] | outcome [8]

O=C(Nc1cccc(-c2cccc(-c3nc4ccccc4[nH]3)c2)c1)Nc1ccc(Cl)c(Cl)c1
inactive: inhibition [3] -3% | outcome [5] | outcome [6] | outcome [7] | outcome [8]
active: growth inhibition [1] 98% | inhibition [2] 78% | growth inhibition [4] 101%

c1ccc(CNCc2ccc(-c3cccc(-c4nc5ccccc5[nH]4)c3)cc2)cc1
inactive: inhibition [3] -2% | outcome [5] | outcome [6] | outcome [7] | outcome [8]
active: growth inhibition [1] 78% | inhibition [2] 55% | growth inhibition [4] 101%

COc1cc(CC2c3cc(O)c(Cl)cc3CCN2C)c(OC)cc1C (configuration not stated)
inactive: inhibition [2] 10% | inhibition [3] 0% | outcome [5] | outcome [6] | outcome [7] | outcome [8]
active: growth inhibition [1] 88% | growth inhibition [4] 99%

CCCN(CCC)CCCNc1ccc(C(=O)Nc2ccc(OCC)cc2)cc1[N+](=O)[O-]
active: growth inhibition [4] 89%
inactive: growth inhibition [1] 2% | inhibition [2] 7% | inhibition [3] -4% | outcome [5] | outcome [6] | outcome [7] | outcome [8]

CN1CCC(NCc2ccc(S(=O)(=O)Nc3ccc(Oc4cccc(Cl)c4)cc3)cc2)CC1
inactive: growth inhibition [1] 5% | inhibition [2] 47% | inhibition [3] 0% | outcome [5] | outcome [6] | outcome [7] | outcome [8]
active: growth inhibition [4] 99%

CN(C)CCOc1ccc2c(c1)OC(C)(C)C=C2c1cccc2ccccc12
inactive: growth inhibition [1] 48% | inhibition [3] -2% | outcome [5] | outcome [6] | outcome [7] | outcome [8]
active: inhibition [2] 66% | growth inhibition [4] 95%

CC1(C)[C@H]2CC[C@]1(C)CN(CC(O)Cn1c3ccccc3c3cc(I)ccc31)C2 (some centres not stated)
active: growth inhibition [1] 82% | growth inhibition [4] 94%
inactive: inhibition [2] -7% | inhibition [3] 1% | outcome [5] | outcome [6] | outcome [7] | outcome [8]

CCN(CCCN1CCCCC1)c1cc(C)nc(Nc2cccc(C(F)(F)F)c2)n1
active: growth inhibition [1] 88% | growth inhibition [4] 102%
inactive: inhibition [2] 25% | inhibition [3] 5% | outcome [5] | outcome [6] | outcome [7] | outcome [8]

COc1ccc(-c2cccc(NC(=O)c3cccc(C#N)c3)c2)cc1CN1CCCN(C)CC1
active: growth inhibition [1] 99% | growth inhibition [4] 101%
inactive: inhibition [2] 22% | inhibition [3] -4% | outcome [5] | outcome [6] | outcome [7] | outcome [8]

CC(C)CNC(=O)c1cncc(-c2ccc(CNCCCc3ccccc3)cc2)c1
active: growth inhibition [1] 73% | growth inhibition [4] 101%
inactive: inhibition [2] 28% | inhibition [3] -6% | outcome [5] | outcome [6] | outcome [7] | outcome [8]

CN(C)CCN1CCN(CCCN2c3ccccc3Sc3ccc(C(F)(F)F)cc32)CC1
active: growth inhibition [1] 61% | inhibition [2] 98% | growth inhibition [4] 99%
inactive: inhibition [3] -2% | outcome [5] | outcome [6] | outcome [7] | outcome [8]

CCOc1ccc2c(NN=Cc3cc(OC)c(OC)cc3OC)cc(C)nc2c1
active: growth inhibition [1] 97% | growth inhibition [4] 101%
inactive: inhibition [2] 24% | inhibition [3] 4% | outcome [5] | outcome [6] | outcome [7] | outcome [8]

O=S(=O)(c1ccc(NC(=S)NN=Cc2ccccn2)cc1)N1CCCCC1
active: growth inhibition [1] 56% | growth inhibition [4] 98%
inactive: inhibition [2] 43% | inhibition [3] -5% | outcome [5] | outcome [6] | outcome [7] | outcome [8]

COc1cccc2c(NN=Cc3ccc([N+](=O)[O-])cc3)ccnc12
active: growth inhibition [4] 92%
inactive: growth inhibition [1] 16% | inhibition [2] 25% | inhibition [3] -3% | outcome [5] | outcome [6] | outcome [7] | outcome [8]

COc1ccc2nccc([C@@H](O)CN3CCC(NCc4ccc(OC)c(NC=O)c4)CC3)c2c1
active: growth inhibition [4] 97%
inactive: growth inhibition [1] -1% | inhibition [2] 0% | inhibition [3] 3% | outcome [5] | outcome [6] | outcome [7] | outcome [8]

CO/C(=C\C=C\c1cc2cc(Cl)c(Cl)cc2[nH]1)C(=O)NCCCN1CCCC[C@H]1C
inactive: inhibition [2] 41% | inhibition [3] 3% | outcome [5] | outcome [6] | outcome [7] | outcome [8]
active: growth inhibition [1] 91% | growth inhibition [4] 100%

COc1ccccc1C1CCN(C2CCC(NC(=O)c3cc4ccccc4[nH]3)CC2)CC1 (configuration not stated)
active: growth inhibition [4] 88%
inactive: growth inhibition [1] 7% | inhibition [2] 49% | inhibition [3] 0% | outcome [5] | outcome [6] | outcome [7] | outcome [8]

O=C(Nc1ccc(N2CCCN(Cc3cccc(F)c3)CC2)cc1)c1cccs1
inactive: inhibition [2] 2% | inhibition [3] 0% | outcome [5] | outcome [6] | outcome [7] | outcome [8]
active: growth inhibition [1] 96% | growth inhibition [4] 96%

COc1cc(OC)c2c(c1Cl)O[C@]1(C2=O)C(=O)C(Cc2ccccc2)(Cc2ccccc2)C(=O)C[C@H]1C
active: growth inhibition [4] 90%
inactive: growth inhibition [1] 45% | inhibition [2] -12% | inhibition [3] -3% | outcome [5] | outcome [6] | outcome [7] | outcome [8]

O=C(/C=C/c1cccc(C(F)(F)F)c1)NCCCCCN1CCN(C(=O)Nc2ccc(Cl)c(Cl)c2)CC1
inactive: growth inhibition [1] -1% | inhibition [2] 29% | inhibition [3] 4% | outcome [5] | outcome [6] | outcome [7] | outcome [8]
active: growth inhibition [4] 89%

O=C(Cn1c(CCc2cccc(F)c2F)nc(=O)c2cccnc21)N(Cc1ccc(-c2ccc(C(F)(F)F)cc2)cc1)C1CCN(C2CCOCC2)CC1
inactive: inhibition [3] 1% | outcome [5] | outcome [6] | outcome [7] | outcome [8]
active: growth inhibition [1] 67% | inhibition [2] 100% | growth inhibition [4] 94%

COc1cc2nc(NCC3CCCO3)n3nc(-c4ccccc4)nc3c2cc1OC (configuration not stated)
active: growth inhibition [1] 97% | growth inhibition [4] 92%
inactive: inhibition [2] -9% | inhibition [3] -7% | outcome [5] | outcome [6] | outcome [7] | outcome [8]

CN(C)CCCNc1ncnc2c1[nH]c1ccc(F)cc12
active: growth inhibition [4] 100%
inactive: growth inhibition [1] -1% | inhibition [2] 14% | inhibition [3] 1% | outcome [5] | outcome [6] | outcome [7] | outcome [8]

CN(CCCCNC(=O)c1cc2ccccc2[nH]1)C1CC2(CCN(C(=O)OC(C)(C)C)CC2)c2ccccc21 (configuration not stated)
inactive: inhibition [2] 12% | inhibition [3] 2% | outcome [5] | outcome [6] | outcome [7] | outcome [8]
active: growth inhibition [1] 75% | growth inhibition [4] 86%

NC1CCN(c2nc(NCCCc3ccc(O)cc3)nc(NCc3ccccc3-c3ccc(C(F)(F)F)cc3)n2)CC1
active: growth inhibition [1] 88% | growth inhibition [4] 101%
inactive: inhibition [2] 15% | inhibition [3] 1% | outcome [5] | outcome [6] | outcome [7] | outcome [8]

CN(CCC(O)c1ccc(Cl)c(Cl)c1)C[C@H]1C[C@@H]1C(=O)c1ccccc1 (some centres not stated)
active: growth inhibition [1] 96% | growth inhibition [4] 98%
inactive: inhibition [2] 11% | inhibition [3] -3% | outcome [5] | outcome [6] | outcome [7] | outcome [8]

COc1cc2nc(N(C)Cc3cccc(I)c3)nc(N)c2cc1OC
inactive: inhibition [2] 7% | inhibition [3] 1% | outcome [5] | outcome [6] | outcome [7] | outcome [8]
active: growth inhibition [1] 88% | growth inhibition [4] 101%

O=C(Nc1nc2cc(S(=O)(=O)NCCc3ccc(F)cc3)ccc2n1CCCn1ccnc1)c1ccc(Cl)cc1
inactive: inhibition [2] 18% | inhibition [3] 3% | outcome [5] | outcome [6] | outcome [7] | outcome [8]
active: growth inhibition [1] 55% | growth inhibition [4] 100%

Cc1noc(-c2ccccc2)c1NC(=O)NC1CCN(CCCCCNC(=O)/C=C/c2ccc(Cl)c(Cl)c2)CC1
active: growth inhibition [4] 93%
inactive: growth inhibition [1] -3% | inhibition [2] -3% | inhibition [3] -3% | outcome [5] | outcome [6] | outcome [7] | outcome [8]

From PubChem BioAssay
